About 83,000 compounds went through this panel and 20% of them were active in at least one assay; those are over-represented in the sample as a whole.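 Activity criterion: percent growth below 10, measured after cells in 96-well plates were exposed to a single compound concentration for 48 hours.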 A number with no mark means an inactive call. Calls of active or inactive are those of the source.
Legend:
Experiment in all cases: NCI-60 one-dose screen, 48 h (100 = growth as untreated, 0 = no growth, -100 = all killed)
Conditions in all cases: 10 µM unless noted
NCI-H23 lung = tested on: NCI-H23 lung
NCI-H226 lung = tested on: NCI-H226 lung
NCI-H322M lung = tested on: NCI-H322M lung
HOP-62 NSCLC = tested on: HOP-62 NSCLC
NCI-H460 lung = tested on: NCI-H460 lung
HOP-92 NSCLC = tested on: HOP-92 NSCLC
NCI-H522 lung = tested on: NCI-H522 lung
786-0 renal = tested on: 786-0 renal
COLO 205 colon = tested on: COLO 205 colon
DU-145 prostate = tested on: DU-145 prostate
K-562 leukemia = tested on: K-562 leukemia
MALME-3M melanoma = tested on: MALME-3M melanoma
MDA-MB-231 breast = tested on: MDA-MB-231 breast
RXF 393 renal = tested on: RXF 393 renal
SF-268 CNS = tested on: SF-268 CNS
SF-295 CNS = tested on: SF-295 CNS
SF-539 CNS = tested on: SF-539 CNS
UACC-257 melanoma = tested on: UACC-257 melanoma
M14 melanoma = tested on: M14 melanoma
A549/ATCC NSCLC = tested on: A549/ATCC NSCLC

Row | SMILES | growth (NCI-H23 lung) | growth (NCI-H226 lung) | growth (NCI-H322M lung) | growth (HOP-62 NSCLC) | growth (NCI-H460 lung) | growth (HOP-92 NSCLC) | growth (NCI-H522 lung) | growth (786-0 renal) | growth (COLO 205 colon) | growth (DU-145 prostate) | growth (K-562 leukemia) | growth (MALME-3M melanoma) | growth (MDA-MB-231 breast) | growth (RXF 393 renal) | growth (SF-268 CNS) | growth (SF-295 CNS) | growth (SF-539 CNS) | growth (UACC-257 melanoma) | growth (M14 melanoma) | growth (A549/ATCC NSCLC)
1 | CN(C)c1ccc(C(=C2C=CC(=[N+](C)C)C=C2)c2ccc(N(C)C)cc2)cc1 | -19.9% (active) | -73.1% (active) | -42.2% (active) | -75.5% (active) | -39% (active) | -70.1% (active) | -44.9% (active) | -96.2% (active) | -84.3% (active) | -91.8% (active) | -10.4% (active) | -81.4% (active) | -56.5% (active) | -92.2% (active) | -74.1% (active) | -55.2% (active) | -70.6% (active) | -62.7% (active) | -80.2% (active) | –
2 | CC(O)C(O)C(O)C(O)C(O)C(=O)NNc1ccccc1 (stereo not drawn) | 96.1% | 94.3% | 76.1% | 72.4% | 100% | 95.2% | 66.8% | 103% | – | 96.4% | 67.7% | 105% | 81.1% | 119% | 87.4% | 86.4% | 92.7% | 100% | 85% | –
3 | CC(=O)c1c(O)c(C)c(O)c2c1OC1=CC(=O)C(C(C)=O)C(=O)C12C (stereo not drawn) | 79.1% | 88.6% | 60.3% | 74.3% | 89.1% | -0.143% (active) | 71.7% | 69.9% | – | 107% | 68.9% | 79.4% | 96.3% | 105% | 88.9% | 16.7% | 98% | 97.8% | – | –
4 | CCc1cnc2ccccc2c1/C=C/c1ccc(N(C)C)cc1 | 65.2% | 74.5% | 71.6% | 47.4% | 30.8% | 60.1% | 23.3% | 44% | 41.5% | 68.4% | 13% | 50.7% | 38.8% | 63% | 57.4% | 26% | – | 56.4% | 28.2% | –
5 | Clc1ccc(Cc2nc3ccccc3s2)cc1 | 89.3% | 89.2% | 89.2% | 115% | 105% | 122% | 99.1% | 109% | 117% | 98.6% | 98.1% | – | 74% | 112% | 88.5% | 91.5% | 106% | 97.7% | 98.2% | –
6 | CCCCCCCCCCCCCCCC[N+]1(C)CCCC1c1cccnc1 (stereo not drawn) | 25.3% | 41.4% | 88.7% | 53.7% | 23.6% | 5.98% (active) | 41.2% | 52.7% | – | 52.1% | 36.3% | 64.7% | 30.8% | 45.3% | 29.6% | 42.2% | 33.3% | 75.9% | 17.9% | –
7 | Cc1cc(C(N)=O)cc(C)c1C(=O)OCCCl | 104% | 105% | 97.2% | 93.9% | 101% | 90.1% | 101% | 100% | 111% | 99.2% | 93.6% | 101% | 105% | 117% | 95% | 99.7% | 101% | – | 108% | –
8 | O=C(c1ccccc1)c1cc2ccccc2oc1=O | 94.5% | 86.3% | 97.7% | 88.6% | 117% | 51.3% | 95% | 102% | 119% | 114% | 111% | 90.4% | 79.5% | 90% | 101% | 113% | 116% | 96.9% | 104% | –
9 | CC1CC(C)(C)OB(OC(C)CC(C)(C)OB2OC(C)CC(C)(C)O2)O1 (stereo not drawn) | 93% | 107% | 102% | 91.6% | 111% | 101% | 81.6% | 98.4% | 93.8% | 102% | 96.1% | 111% | – | 116% | 102% | 105% | 104% | 94.8% | -55.3% (active) | –
10 | CC(C)c1ccc(Nc2n[nH]c(=S)s2)cc1 | 87.1% | 105% | 102% | 99.4% | 114% | 82.6% | – | 96.8% | 116% | 104% | 95.5% | 102% | 89.1% | 109% | 107% | 90.4% | 104% | – | – | 101%
11 | O=C(O)c1ccc2c(c1)C(=O)c1ccccc1C2=O | 103% | 92% | 102% | 90.9% | 105% | 93.9% | 98.6% | 103% | 100% | 98.5% | 88.7% | 102% | 94.1% | 110% | 98.3% | 100% | 97.7% | – | 101% | –
12 | O=C1C=CC(=O)N1c1ccc(O)cc1 | 103% | 101% | 105% | 104% | 104% | 101% | 104% | 98.3% | -37% (active) | 117% | 91.1% | – | 94.7% | 110% | 109% | 114% | 111% | 106% | 105% | –
13 | Clc1ccccc1C(c1ccccc1)(c1ccccc1)n1ccnc1 | 41.9% | 29.2% | 61.8% | 34.3% | 51.4% | 19.7% | 28.1% | 48.3% | 24% | 60.1% | 17% | 39.7% | 59.1% | 23.6% | 57.5% | 19% | 52% | 54.4% | 31% | –
14 | CCN(CC)CCNc1ccc([N+](=O)[O-])c2sc3ccccc3c(=O)c12 | 34.6% | 18.4% | 14.2% | 16.9% | 3.12% (active) | 16.9% | 12.7% | 37.2% | 1.96% (active) | – | 10.2% | -8.2% (active) | 56.2% | 5.72% (active) | 32.2% | 7.95% (active) | 21.9% | 29.3% | 34.1% | –
15 | CCCCCCCCC(=O)OCCCC(CCC(CCC1CCCO1)OC(=O)CCCCCCCC)OC(=O)CCCCCCCC (stereo not drawn) | 104% | 104% | 102% | 95.6% | 111% | 99% | 70.8% | 97% | 111% | 106% | 115% | 109% | – | 107% | 95.7% | 94.4% | 97.3% | 99.9% | 111% | –
16 | CN(C)c1ccc2cc3c(cc2c1)Oc1ccccc1N3.[Cl][Zn][Cl] | 78.7% | 91.2% | 84.7% | 105% | 96.8% | 98.8% | -7.15% (active) | 104% | 19.2% | 90.9% | 12.1% | – | 0.0703% (active) | 95.6% | 83.8% | 97.2% | 99.9% | 81.5% | 102% | –
17 | COc1cc2c(c(OC)c1OC)-c1ccc(NCc3ccccc3)c(=O)cc1[C@@H](NC(C)=O)CC2 | 25.9% | -12.4% (active) | 50.1% | 26.9% | 4.14% (active) | – | -10.3% (active) | 21.9% | -82.4% (active) | 1.24% (active) | 2.48% (active) | 40.3% | -3.82% (active) | 51.8% | 25.3% | -36.2% (active) | 0.134% (active) | 63.4% | 13.6% | 14.5%

Reference: PubChem BioAssay (NCI)
